# Inconclusive results are not listed. Active and inactive are the calls of the source. Calls come from the whole dose curve; as a rule, active = well fitted inhibition curve with a large enough effect; inconclusive = small, poorly fitted or top-dose-only effect; inactive = flat fitted curve, though single readings scatter.
# Tested on: KB-3-1
# Experiment: Cytotoxic Profiling of Annotated Libraries Using Quantitative High-Throughput Screening (AID 1296008); note: nearly all actives have a fitted effect of over 60% in size
# Settings: Five cell lines viability, CellTiter-Glo ATP luminescence, 48-72 h; max response: stronger effect = lower value
# How it was run: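 Compounds were pin-transferred onto cells and incubated 48 or 72 hr at 37 degree Celsius, 95% humidity. CellTiter-Glo was added, plates sat 10 min at room temperature, then ATP-coupled luminescence was imaged as the viability read-out.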
# % is set by controls: 0 for no effect and ±100 for the full control effect; potency is the fitted concentration of half-maximal effect.
Structure (SMILES),Potency,max response,outcome
CN(C)c1nc(NC2CCC(NC(=O)c3ccc(F)c(F)c3)CC2)nc2ccccc12 (stereo unspecified),23.1 µM (active),–,–
Cn1cncc1C(N)(c1ccc(Cl)cc1)c1ccc2c(c1)c(-c1cccc(Cl)c1)cc(=O)n2C (stereo unspecified),16.4 µM (active),–,–
COc1c(Nc2ncc(Cl)c(N[C@H]3[C@@H](C(N)=O)[C@@H]4C=C[C@H]3C4)n2)ccc2c1CC[C@@H](N1CCOCC1)CC2,18.4 µM (active),–,–
CC(=O)NC1=NN(C(C)=O)C(C)(c2ccccc2)S1 (stereo unspecified),5.17 µM (active),–,–
CCS(=O)(=O)N1CCN(c2ccc(Nc3ncc(C(N)=O)c(NC4CC4)n3)cc2)CC1,5.17 µM (active),–,–
C/C=C/c1ccc(O[C@@H]2O[C@H](CO)[C@@H](O)[C@H](O)[C@H]2O)c(OC)c1,–,-6.82% (inactive),–
CNC(=O)c1ccccc1Nc1nc(Nc2ccc3c(c2OC)CCC[C@@H](N2CCN(CCO)CC2)C3)ncc1Cl,13 µM (active),–,–
Oc1ccc(CNc2ccccc2F)c2cccnc12,5.8 µM (active),–,–
COC(=O)N[C@@H](C)CNc1nccc(-c2cn(C(C)C)nc2-c2cc(Cl)cc(NS(C)(=O)=O)c2F)n1,–,-3.34% (inactive),–
Nc1nc(Nc2ccc(S(N)(=O)=O)cc2)n(C(=S)Nc2c(F)cccc2F)n1,1.3 µM (active),–,–
CC(O)c1cc(C(=O)N[C@@H](C)Cn2ccc(-c3ccc(C#N)c(Cl)c3)n2)n[nH]1 (stereo partly specified),–,-27.8% (inactive),–
CCCN1CCC(c2cccc(S(C)(=O)=O)c2)CC1,–,-3.93% (inactive),–
O=c1[nH]ccc2cc(OC3CCNCC3)ccc12,–,–,inactive
CC1(C)CCCC2(C)C(C(=O)O)=CCC12 (stereo unspecified),–,-0.0594% (inactive),–
O=C(NCc1cccc(O)c1)Nc1nc(-c2ccncc2)cs1,–,-3.25% (inactive),–
CNC12CC3C[C@@](C)(C1)C[C@](C)(C3)C2,–,–,inactive
CC(C)(C)c1cc(Br)cc([C@H](CC(=O)O)NC(=O)CNC(=O)c2cc(O)cc(NC3=NCC(O)CN3)c2)c1 (stereo partly specified),–,3.01% (inactive),–
COc1cc2nc(N3CCC(N4CCCCC4)CC3)nc(NC3CCCCCC3)c2cc1OC,5.8 µM (active),–,–

Structure (SMILES),Potency,max response,outcome
COc1ccc(Oc2cc(C)c(-c3csc(NC(=O)c4ccncc4)n3)c(C)c2)cc1,0.146 µM (active),–,–
COC(=O)C1(C)c2[nH]c3ccccc3c2CCN1C(=O)CCl (stereo unspecified),20.6 µM (active),–,–
Cc1ccccc1-n1c([C@H](C)Nc2nc(N)nc3nc[nH]c23)nc2cccc(C)c2c1=O,–,-12.5% (inactive),–
Cc1ccc(NC(=O)c2ccc(CN3CC[C@H](N(C)C)C3)c(C(F)(F)F)c2)cc1Nc1nccc(-c2cncnc2)n1,–,-1.65% (inactive),–
Cc1ccc(C(=O)N(CCCN)C(c2oc3cc(Cl)ccc3c(=O)c2Cc2ccccc2)C(C)C)cc1 (stereo unspecified),0.0065 µM (active),–,–
CNC(=O)c1ccccc1Nc1cc(Nc2ccc(N3CCOCC3)cc2OC)ncc1C(F)(F)F,–,-12.1% (inactive),–
O=C1NC(=O)C(c2cn3c4c(cccc24)CCC3)C1c1c[nH]c2ccccc12 (stereo unspecified),1.3 µM (active),–,–
COc1cc2c(NC3CCN(CC4CCCCC4)CC3)nc(N3CCCN(C(C)C)CC3)nc2cc1OCCCN1CCCCC1,3.66 µM (active),–,–
Cc1cnc(Nc2ccc(F)cc2Cl)nc1-c1c[nH]c(C(=O)NC(CO)c2cccc(Cl)c2)c1 (stereo unspecified),–,-9.44% (inactive),–
CC(=O)NC[C@H]1CN(c2ccc(N3CCN(C(=O)CO)CC3)c(F)c2)C(=O)O1,–,-17.1% (inactive),–
CC(C)[C@@](C)(O)[C@@H]1CN(c2nc(-c3[nH]nc4ncccc34)c(F)cc2Cl)CCN1,20.6 µM (active),–,–
O=C(c1cccc(Cl)c1F)N1CCN(Cc2cccc(Nc3nccs3)n2)CC1,1.16 µM (active),–,–
Cc1c(C(=O)Nc2ccc(N3CC(C)OC(C)C3)nc2)cccc1-c1ccc(OC(F)(F)F)cc1 (stereo unspecified),–,-28.5% (inactive),–
CC(C)(C#N)c1ccc(N2C(=O)OCc3cnc4ccc(-c5cnc6ccccc6c5)cc4c32)cc1,6.51 µM (active),–,–
O=C(Nc1ccc(Cl)cc1F)c1ccccc1O,13 µM (active),–,–
Cc1c(NC(=O)c2cc(C(N)=O)nc3cc(F)ccc23)c(C(F)(F)F)nn1Cc1ccc(C#N)cc1,–,4.52% (inactive),–
CC1(C)CCC[C@]2(C)[C@H]3CC(=O)O[C@]3(C)CC[C@@H]12,–,-11% (inactive),–
Cc1ccc(C(=O)N(CCCN)C(c2nc3cc(Cl)ccc3c(=O)n2Cc2ccccc2)C(C)C)cc1 (stereo unspecified),0.0082 µM (active),–,–
